From PubChem BioAssay AID2665 (Vanderbilt High Throughput Screening Facility, 2010)
Active and inactive are the calls of the source. How the calls were made is not given here.

Legend:
[1] = target: Muscarinic acetylcholine receptor M5 (Homo sapiens) (UniProt P08912); experiment: M5 positive allosteric modulators, analog testing, SAR follow-up, CHO cells, calcium, ACh EC10, single 30 µM (AID 2665); details: CHO hM5 calcium flux, ACh EC10 potentiation; at 30 µM; stronger effect = higher value;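 further: 100% = response to a maximal acetylcholine concentration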
Sequence of Muscarinic acetylcholine receptor M5 (Homo sapiens) (P08912 whole entry, looked up): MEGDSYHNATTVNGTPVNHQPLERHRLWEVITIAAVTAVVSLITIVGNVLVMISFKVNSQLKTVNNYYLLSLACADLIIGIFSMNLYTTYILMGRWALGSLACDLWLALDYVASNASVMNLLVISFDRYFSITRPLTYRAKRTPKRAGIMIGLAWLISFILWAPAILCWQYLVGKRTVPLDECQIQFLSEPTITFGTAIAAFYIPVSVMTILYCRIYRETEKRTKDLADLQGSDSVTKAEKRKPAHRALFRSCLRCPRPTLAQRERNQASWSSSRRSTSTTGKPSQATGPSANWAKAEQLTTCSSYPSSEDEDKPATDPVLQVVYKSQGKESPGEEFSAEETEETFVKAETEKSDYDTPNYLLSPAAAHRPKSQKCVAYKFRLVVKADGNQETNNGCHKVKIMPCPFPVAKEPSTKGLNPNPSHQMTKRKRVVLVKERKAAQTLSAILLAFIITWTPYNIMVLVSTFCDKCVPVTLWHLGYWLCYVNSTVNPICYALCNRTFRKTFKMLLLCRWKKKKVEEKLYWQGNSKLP

[2] = target: Muscarinic acetylcholine receptor M1 (Rattus norvegicus) (UniProt P08482); experiment: as above; details: rat M1 potentiation, CHO calcium; at 30 µM; stronger effect = higher value

Row | SMILES | % ACh max response [1] | % ACh max response [2] [%]
1 | COc1ccc(CCN2C(=O)C(=O)c3cc(OC(F)(F)F)ccc32)cc1 | 88.3% (active) | 
2 | COc1ccc(-c2ccc(CN3C(=O)C(=O)c4cc(OC(F)(F)F)ccc43)cc2)cc1 | 46% (active) | 
3 | O=C1C(=O)N(Cc2ccccc2Cl)c2ccc(F)cc21 | 39.9% (active) | 41.4
4 | O=C1C(=O)N(Cc2ccc(Br)cc2F)c2ccccc21 | 48.5% (active) | 49.2
5 | O=C1C(=O)N(Cc2ccccc2Cl)c2ccc(OC(F)(F)F)cc21 | 51.9% (active) | 12.3
6 | Cc1ccc2c(c1)C(=O)C(=O)N2Cc1ccc(OC(F)(F)F)cc1 | 18.9% (inactive) | 13.8
7 | COc1cccc(CN2C(=O)C(=O)c3cc(F)ccc32)c1 | 41.6% (active) | 32.3
8 | O=C1C(=O)N(Cc2c(F)cccc2F)c2c(Cl)ccc(Cl)c21 | 12.2% (inactive) | 16.4
9 | COc1ccc(CCN2C(=O)C(=O)c3ccccc32)cc1 | 51.7% (active) | 38.6
10 | O=C1C(=O)N(Cc2c(F)cccc2F)c2c(F)cccc21 | 25.1% (inactive) | 33.1
11 | O=C1C(=O)N(Cc2ccc(-c3ccc(Cl)cc3)cc2)c2ccc(OC(F)(F)F)cc21 | 45.5% (active) | 
12 | O=C1C(=O)N(Cc2ccc(OC(F)(F)F)cc2)c2ccccc21 | 60.5% (active) | 54.7
13 | O=C1C(=O)N(Cc2c(F)cccc2F)c2ccc(Cl)cc21 | 31.8% (inactive) | 27.3
14 | O=C1C(=O)N(CCc2ccc(Br)cc2)c2ccc(OC(F)(F)F)cc21 | 81.1% (active) | 
15 | COc1ccc(CN2C(=O)C(=O)c3cccc(Cl)c32)cc1 | 30.3% (active) | 49.4
16 | O=C1C(=O)N(Cc2ccc(F)cc2F)c2c(Cl)ccc(Cl)c21 | 19.1% (inactive) | 17.2
17 | O=C1C(=O)N(Cc2ccccc2Cl)c2c(Cl)ccc(Cl)c21 | 18.9% (inactive) | 13.1
18 | Cc1ccccc1CN1C(=O)C(=O)c2c(Cl)ccc(Cl)c21 | 16.4% (inactive) | 13.7
19 | COc1ccc(-c2ccc(CN3C(=O)C(=O)c4ccccc43)cc2)cc1 | 30.8% (inactive) | 20.1
20 | O=C1C(=O)N(Cc2ccc(Br)cc2F)c2c(F)cccc21 | 46.3% (active) | 39.2
21 | O=C1C(=O)N(Cc2ccc(-c3cc(F)ccc3F)cc2)c2ccc(OC(F)(F)F)cc21 | 80.9% (active) | 
22 | CCCOc1ccc(-c2ccc(CN3C(=O)C(=O)c4cc(OC(F)(F)F)ccc43)cc2)cc1 | 31.8% (inactive) | 
23 | O=C1C(=O)N(Cc2ccc(Br)cc2F)c2ccc(OC(F)(F)F)cc21 | 36.4% (inactive) | 11.6
